From PubChem BioAssay
An excerpt weighted towards active compounds, which were near 3.4% of everything screened.
FBW7 act: human FBW7 E3 ligase activation, primary screen; AlphaScreen FBW7–phospho-cyclin E peptide binding, activator screen; normalized activity (activation), % at 26.1 µM; 0.13% of 650,000 active; AID 1259310; in the data active = normalized activity above about 1.9%;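 also: purified mutant Fbw7 with reduced substrate affinity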
MITF primary: inhibitors of human MITF | O75030 | AlphaScreen MITF homodimerization, bead proximity signal | inhibition, % at 2.6 µM | 0.91% of 650,000 active; in the data active = inhibition above about 50%
TEAD-YAP block: TEAD-YAP interaction inhibition; HEK-TIYL cells, TEAD-Gal4/YAP UAS-luciferase luminescence; inhibition, % at 9.12 µM; 1.4% of 640,000 active; in the data active = inhibition above about 32%
GPR151 ag: activators of human GPR151. Q8TDV0. PathHunter beta-arrestin GPR151 cells, luminescence. activation, % at 11.2 µM. 1% of 650,000 active. AID 1508602; in the data active = activation above about 4.9%
Target sequence (Q8TDV0 whole entry, looked up): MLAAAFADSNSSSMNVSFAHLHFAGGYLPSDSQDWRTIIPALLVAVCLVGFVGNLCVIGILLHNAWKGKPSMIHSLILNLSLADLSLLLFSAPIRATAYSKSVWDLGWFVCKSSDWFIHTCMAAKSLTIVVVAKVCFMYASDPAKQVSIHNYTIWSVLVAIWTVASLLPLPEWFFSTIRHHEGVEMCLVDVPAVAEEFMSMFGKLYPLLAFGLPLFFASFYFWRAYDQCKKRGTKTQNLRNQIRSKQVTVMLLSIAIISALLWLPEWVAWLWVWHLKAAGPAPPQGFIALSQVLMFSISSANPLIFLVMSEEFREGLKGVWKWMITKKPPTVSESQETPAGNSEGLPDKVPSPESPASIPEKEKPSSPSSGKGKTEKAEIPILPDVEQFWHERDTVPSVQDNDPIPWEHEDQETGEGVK
MITF inh conf: confirmation of human MITF inhibitors; shares compounds with MITF primary; AlphaScreen MITF homodimerization, biotin/His-MITF beads; inhibition, % at 2.6 µM; 16% of 4,700 active; AID 1259372;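 active = inhibition above a cutoff derived from the DMSO control wells, cut at about 28% in these data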;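 also: inhibitors lower the bead chemiluminescence by keeping MITF from dimerizing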
AlphaScreen DR: AlphaScreen optical interference, dose response counter-screen | shares compounds with MITF primary | AlphaScreen optical interference counterscreen, cell-free | IC50, µM | 6% of 480 active | AID 1259373; call rule not given here
AS interf ctr: counter-screen: compounds optically interfering with AlphaScreen; shares compounds with MITF primary; LysRS AlphaScreen counterscreen, signal interference, triplicate; inhibition, % at 2.6 µM; 7.6% of 4,700 active; AID 1259376;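 active = inhibition above a cutoff derived from the DMSO control wells, cut at about 30% in these data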
Large screens that a line does not name were inactive (follow-up assays come after a bar, where shown); ! = not active in a repeat.

Cc1ccc(Nc2nc(NCCO)c3cnn(C)c3n2)cc1C	none
CN(CCc1ccccn1)C(=O)c1ccc(F)cc1	MITF primary 77.2 | MITF inh conf inactive | AS interf ctr inactive
CCCC(=O)N1CCN(c2cccc3c2C(=O)N(Cc2cnn(C)c2C)C3=O)CC1	MITF primary 97 | MITF inh conf inactive | AS interf ctr inactive
Cc1cc(C)c(C)c(OCCOCCNC(C)(C)C)c1	MITF primary 63.5 | MITF inh conf inactive | AS interf ctr inactive
O=C1NC(=O)N(c2ccccc2)C(=O)/C1=C\c1ccc(-c2ccc([N+](=O)[O-])cc2)o1	none
COCCNC(=O)/C=C/c1ccccc1OC	none
Cc1c(Cl)cccc1N(CC(N)=O)S(C)(=O)=O	none
CCCCN(C)C(=O)C1c2ccccc2C(=O)N2CCc3cc(OC)c(OC)cc3C12 (stereo not drawn)	none
CCC(C)(C)n1nnnc1CN1CCC(c2nc3ccc(C)cc3[nH]2)CC1	none
COc1ccc(-c2nc3ncnc(NCCN(C(C)C)C(C)C)c3[nH]2)cn1	none
CCCCCC(=O)N1c2ccccc2NC2=C(C(=O)CC(c3ccccc3)C2)C1c1cc(OC)c(OC)c(OC)c1 (stereo not drawn)	none
CC1(C)CC(=O)C2=C(C1)OC(N)=C(C#N)C21c2ccccc2-c2ccccc21	none
Cc1ccc(NC(=O)C(Cc2c[nH]c3ccccc23)NC(=O)OC(C)(C)C)cc1 (stereo not drawn)	MITF primary 62 | MITF inh conf inactive | AS interf ctr inactive
O=C1c2ccc([N+](=O)[O-])cc2C(=O)N1c1cc(Br)c(O)c(Br)c1	MITF primary 68.7 | MITF inh conf 75.4 | AlphaScreen DR inactive | AS interf ctr inactive
O=C(Nc1ccccc1C(=O)O)c1cncc(Br)c1	MITF primary 57 | MITF inh conf inactive | AS interf ctr inactive
COc1ccccc1CNC(=O)CCc1c(C)nc2c(c(C)nn2C(C)(C)C)c1C	none
COCCCNc1ncnc2sc(C)c(C)c12	MITF primary 68.0 | MITF inh conf inactive | AS interf ctr inactive
Cc1ccc(C(=O)Nc2ccccc2C#N)c(Cl)c1	MITF primary 62.6 | MITF inh conf inactive | AS interf ctr inactive
COc1ccc(S(=O)(=O)CCC(=O)N2CCN(c3cccc(C)c3C)CC2)cc1	MITF primary 63 | MITF inh conf inactive | AS interf ctr inactive
CSCCNC1CCN(c2ccc(CC(=O)NCCc3cccc(F)c3)cc2)CC1	none
Clc1ccc(Nc2ncnc3sc4c(c23)CCCC4)cc1	none
Cc1cc(C)n(CCNC2CCN(c3ccc(C(=O)NC(C)c4ccccc4)cc3)CC2)n1 (stereo not drawn)	MITF primary 90.8 | MITF inh conf inactive | AS interf ctr inactive
S=c1[nH]nc(-c2ccncc2)n1/N=C/C=C/c1ccco1	MITF primary 70 | MITF inh conf 80 | AlphaScreen DR inactive | AS interf ctr inactive
CCOC(=O)c1[nH]ncc1CN1CCC(CCOc2ccccc2)(C(=O)OCC)CC1	none
CC(=O)c1ccc2c(c1)CC(c1nc3ncc(-c4ccnc(N)n4)cc3[nH]1)CO2 (stereo not drawn)	MITF primary 50.9 | MITF inh conf inactive | AS interf ctr inactive
Cc1ccc(S(=O)(=O)N2c3ccccc3CC2C)cc1 (stereo not drawn)	none
CCOc1cccc(OCCCNCCCOC)c1	MITF primary 89.2 | MITF inh conf inactive | AS interf ctr inactive
COc1ccc(C(=O)N2CCN(Cc3cccnc3)CC2)cc1	MITF primary 66.8 | MITF inh conf inactive | AS interf ctr inactive
Cc1ccc(NC(=O)C(=O)N/N=C/c2ccc(I)cc2)c(C)c1	none
CC(=O)c1sc2nc(-c3cccs3)ccc2c1N	MITF primary 51 | MITF inh conf inactive | AS interf ctr inactive
CCc1ccc(CN2CCN(Cc3cc(OC)c(O)c(OC)c3)CC2)cc1	MITF primary 66 | MITF inh conf 51 | AlphaScreen DR inactive | AS interf ctr inactive
CCCN(C(=O)C1CCC1)c1nnc(-c2cccc(F)c2)s1	none
C=CCc1cc(OC)ccc1OCCNCCCOC	MITF primary 52 | MITF inh conf inactive | AS interf ctr inactive
COc1cc(OC)c(OC)cc1CN1CCN(Cc2cccn2C)CC1	MITF primary 63 | MITF inh conf inactive | AS interf ctr inactive
COc1ccc(NC(=O)c2ncn[nH]2)cc1OC	none
N#Cc1ccc(C(=O)Nc2ccc(Br)cc2)c(F)c1	none
COc1cc(CN2CCN(C3CCN(Cc4ccccc4)CC3)CC2)cc(OC)c1OC	MITF primary 59 | MITF inh conf inactive | AS interf ctr inactive
CN1CCN(CCOc2ccc(Cl)cc2C(C)(C)C)CC1	MITF primary 78.6 | MITF inh conf inactive | AS interf ctr inactive
COc1ccccc1OCCN1CCN(C)CC1	MITF primary 73 | MITF inh conf inactive | AS interf ctr inactive
CN(c1ccc(C(F)(F)F)cn1)C1CCCCC1	MITF primary 60 | MITF inh conf inactive | AS interf ctr inactive
COc1ccc(-n2nnnc2SCC(=O)Nc2ccc(C(C)=O)cc2)cc1OC	none
COc1ccc(CN2CCN(Cc3ccc(OC)c(Br)c3)CC2)c(OC)c1	MITF primary 63 | MITF inh conf inactive | AS interf ctr inactive
COC(=O)c1c(N)sc2c1C(C(=O)OC)CC2 (stereo not drawn)	none
Cc1cccc(Nc2ccc(N3CCN(C(=O)Nc4ccccc4C)CC3)nn2)n1	none
Cc1cc(OCCOCCN2CCCC2)ccc1C(C)C	none
Cc1sc(NC(=O)COc2ccccc2)c(C(N)=O)c1C	none
COc1cc2c(cc1OC)C(COc1ccc([N+](=O)[O-])cc1)N(C(=O)c1ccco1)CC2 (stereo not drawn)	none
Cc1ccc(C(C)C)c(OCCN(C)C)c1	MITF primary 53.7 | MITF inh conf inactive | AS interf ctr inactive
Nc1ccc(O)c(C(=O)O)c1	MITF primary 75! | MITF inh conf 82 | AlphaScreen DR inactive | AS interf ctr inactive
COc1cc(OC)c(CN2CCCC(O)C2)cc1Br (stereo not drawn)	MITF primary 54 | MITF inh conf 33 | AlphaScreen DR inactive | AS interf ctr inactive
COc1cccc(-c2noc(C3CCCN(C(=O)CC4CCCCC4)C3)n2)c1 (stereo not drawn)	none
CCCCc1nc2ccccc2c(NC(=O)CN2CCN(C(=O)c3ccccc3)CC2)c1CCC	MITF primary 62.4 | MITF inh conf inactive | AS interf ctr inactive
CCOC(=O)CCNC(=O)N1CCCC(CCC(=O)N(C)CCc2ccccn2)C1 (stereo not drawn)	none
Cc1cc(S(=O)(=O)NC2CCCCC2)ccc1OCC(=O)NC(C)C	none
CCCCN(Cc1ccccc1)c1ncnc(N)c1[N+](=O)[O-]	none
CCOC(=O)C1=C(C)OC(N)=C(C#N)C1c1ccc(C(C)C)cc1 (stereo not drawn)	none
O=C(c1cn(-c2ccccc2)nc1C12CC3CC(CC(C3)C1)C2)N1CCOCC1	MITF primary 59 | MITF inh conf inactive | AS interf ctr inactive
CCCCc1ccc(C(=O)Oc2cccc(OC(=O)c3ccc(CCCC)cc3)c2)cc1	none
